About 79,000 compounds went through this panel and 15% of them were active in at least one assay; those are over-represented in the sample as a whole. Values without a mark were called inactive. The source made the active and inactive calls. No stated cut-off is given here; in the data, active means growth inhibition above about 70%; inactive means the rest.
Assays:
[1] = NCI Yeast Anticancer Drug Screen. Data for the rad52 strain (AID 147);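 further: 0% = growth of vehicle-treated control cultures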; details: S. cerevisiae rad52 mutant growth inhibition, hits give high values
Summary of the method: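 Yeast strain carrying a DNA damage repair alteration was exposed to test compounds. Growth inhibition was measured relative to vehicle-treated controls.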

[2] = NCI Yeast Anticancer Drug Screen. Data for the wt1 strain (AID 149);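 further: 0% = growth of vehicle-treated wt1 cultures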; details: S. cerevisiae wt1 strain (SPY 50644) growth inhibition, hits give high values
Summary of the method: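 Yeast wt1 strain exposed to compounds; growth inhibition measured relative to vehicle-treated controls.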

[3] = NCI Yeast Anticancer Drug Screen. Data for the rad50EPP+ strain (AID 151);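 further: 0% = growth of vehicle-treated control cultures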; details: S. cerevisiae rad50 mutant strain, hits give high values
Summary of the method: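 Yeast strain carrying rad50 alteration (rad50EPP+) exposed to compounds; growth inhibition measured relative to vehicle-treated controls.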

[4] = NCI Yeast Anticancer Drug Screen. Data for the mgt1 strain (AID 153); details: S. cerevisiae mgt1 mutant growth inhibition, hits give high values
Summary of the method: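 Yeast mgt1 strain (DNA repair/cell-cycle alteration panel) exposed to compounds; growth inhibition measured relative to vehicle-treated controls.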

[5] = NCI Yeast Anticancer Drug Screen. Data for the rad50 strain (AID 155);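 further: 0% = growth of vehicle-only cultures of the same strain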; details: S. cerevisiae rad50 strain growth inhibition, hits give high values
Summary of the method: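 Yeast carrying a defined DNA repair defect were exposed to test compounds, and growth was compared with vehicle-treated controls to give percent inhibition.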

[6] = NCI Yeast Anticancer Drug Screen. Data for the mec2-1 strain (AID 157); details: S. cerevisiae mec2-1 strain, hits give high values
Summary of the method: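 mec2-1 yeast strain, carrying an alteration in DNA damage repair or cell cycle control, was exposed to compounds; growth inhibition was measured relative to vehicle-treated controls.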

[7] = NCI Yeast Anticancer Drug Screen. Data for the rad14 strain (AID 159);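 further: 0% = growth of vehicle-treated control cultures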; details: S. cerevisiae rad14 strain growth inhibition, hits give high values
Summary of the method: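 Yeast cells carrying a defined DNA-repair defect were exposed to compounds, and growth inhibition was calculated relative to vehicle-treated control cultures.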

[8] = NCI Yeast Anticancer Drug Screen. Data for the sgs1 mgt1 strain (AID 161);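 further: 0% = growth of cultures given vehicle only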; details: S. cerevisiae sgs1 mgt1 strain, hits give high values
Summary of the method: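 Compounds are added to genetically altered yeast, and growth is compared with cultures given vehicle alone to give percent inhibition.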

[9] = NCI Yeast Anticancer Drug Screen. Data for the CLN2oe strain (AID 163);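 further: 0% = growth of vehicle-only control cultures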; details: S. cerevisiae CLN2oe strain, hits give high values
Summary of the method: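 Yeast cells carrying a defined cell-cycle control alteration were exposed to test compounds. Growth inhibition was scored against vehicle-treated control cultures.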

[10] = NCI Yeast Anticancer Drug Screen. Data for the cln2 rad14 strain (AID 165);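 further: 0% = growth equal to vehicle treated cultures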; details: S. cerevisiae cln2 rad14 strain, hits give high values
Summary of the method: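 Yeast carrying cln2 and rad14 alterations (cell cycle control and DNA damage repair) were exposed to compounds. Growth inhibition was measured against vehicle-treated controls.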

[11] = NCI Yeast Anticancer Drug Screen. Data for the bub3 strain (AID 167); details: S. cerevisiae bub3 mutant strain, hits give high values
Summary of the method: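 Compounds were applied to a genetically altered yeast strain carrying a cell-cycle control defect. Growth inhibition was scored against vehicle-treated controls.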

[12] = NCI Yeast Anticancer Drug Screen. Data for the wt2 strain (AID 169);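 further: 0% = growth of vehicle-treated yeast cultures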; details: S. cerevisiae wt2 strain growth inhibition, hits give high values
Summary of the method: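 Yeast cells were exposed to test compounds, and growth inhibition was measured relative to vehicle-treated controls.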

[13] = NCI Yeast Anticancer Drug Screen. Data for the mlh1 strain (AID 171);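 further: 0% = growth of vehicle-treated control cultures of the same strain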; details: S. cerevisiae mlh1 strain growth inhibition, hits give high values
Summary of the method: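 Yeast carrying a defined genetic alteration in DNA damage repair or cell cycle control were exposed to test compounds. Growth inhibition was measured relative to vehicle-treated controls.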

[14] = NCI Yeast Anticancer Drug Screen. Data for the sgs1 strain (AID 173);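 further: 0% = growth of vehicle-only control cultures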; details: S. cerevisiae sgs1 mutant, hits give high values
Summary of the method: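 Yeast mutant strains carrying defined defects in DNA damage repair or cell cycle control were exposed to test compounds. Growth inhibition was scored against vehicle-treated controls.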

[15] = NCI Yeast Anticancer Drug Screen. Data for the mlh1 rad18 strain (AID 175); details: S. cerevisiae mlh1 rad18 strain growth inhibition, hits give high values
Summary of the method: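 Growth inhibition of the yeast strain was measured after compound exposure and expressed relative to vehicle-treated controls. The strain carries defined defects in DNA damage repair.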

[16] = NCI Yeast Anticancer Drug Screen. Data for the rad18 strain (AID 177); details: S. cerevisiae rad18 mutant growth inhibition, hits give high values
Summary of the method: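 Yeast carrying a defined DNA damage repair alteration were exposed to compounds. Growth inhibition was expressed relative to vehicle-treated controls.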

[17] = at 5.0 µM (retest, dose inferred, filed as 0.5)
[18] = at 50.0 µM (retest, dose inferred, filed as 5.0)

## [N-]=N[N+]#I1OC(C(F)(F)F)(C(F)(F)F)c2ccccc21
[1]; at 1.2 µM
  growth inhibition: 44%
[1]; at 3.7 µM
  growth inhibition: 82% (active)
[1]; at 11.0 µM
  growth inhibition: 97% (active)
[1]; at 33.0 µM
  growth inhibition: 99% (active)
[1]; at 100.0 µM
  growth inhibition: 100% (active)
[2]; at 1.2 µM
  growth inhibition: 17%
[2]; at 3.7 µM
  growth inhibition: 84% (active)
[2]; at 11.0 µM
  growth inhibition: 99% (active)
[2]; at 33.0 µM
  growth inhibition: 99% (active)
[2]; at 100.0 µM
  growth inhibition: 99% (active)
[3]; at 1.2 µM
  growth inhibition: 3%
[3]; at 3.7 µM
  growth inhibition: 13%
[3]; at 11.0 µM
  growth inhibition: 42%
[3]; at 33.0 µM
  growth inhibition: 93% (active)
[3]; at 100.0 µM
  growth inhibition: 99% (active)
[4]; at 1.2 µM
  growth inhibition: 38%
[4]; at 3.7 µM
  growth inhibition: 88% (active)
[4]; at 11.0 µM
  growth inhibition: 99% (active)
[4]; at 33.0 µM
  growth inhibition: 100% (active)
[4]; at 100.0 µM
  growth inhibition: 100% (active)
[5]; at 1.2 µM
  growth inhibition: 58%
[5]; at 3.7 µM
  growth inhibition: 90% (active)
[5]; [17]
  growth inhibition: 7%
[5]; at 11.0 µM
  growth inhibition: 97% (active)
[5]; at 33.0 µM
  growth inhibition: 100% (active)
[5]; [18]
  growth inhibition: 99% (active)
[5]; at 50.0 µM
  growth inhibition: 91.7% (active)
[5]; at 100.0 µM
  growth inhibition: 100% (active)
[6]; at 1.2 µM
  growth inhibition: 45%
[6]; at 3.7 µM
  growth inhibition: 91% (active)
[6]; [17]
  growth inhibition: 2%
[6]; at 11.0 µM
  growth inhibition: 99% (active)
[6]; at 33.0 µM
  growth inhibition: 100% (active)
[6]; [18]
  growth inhibition: 99% (active)
[6]; at 50.0 µM
  growth inhibition: 93.7% (active)
[6]; at 100.0 µM
  growth inhibition: 99% (active)
[7]; at 1.2 µM
  growth inhibition: 27%
[7]; at 3.7 µM
  growth inhibition: 90% (active)
[7]; at 11.0 µM
  growth inhibition: 99% (active)
[7]; at 33.0 µM
  growth inhibition: 100% (active)
[7]; at 100.0 µM
  growth inhibition: 99% (active)
[8]; [17]
  growth inhibition: 81% (active)
[8]; [18]
  growth inhibition: 98% (active)
[8]; at 50.0 µM
  growth inhibition: 92.8% (active)
[9]; at 1.2 µM
  growth inhibition: 40%
[9]; at 3.7 µM
  growth inhibition: 81% (active)
[9]; at 11.0 µM
  growth inhibition: 98% (active)
[9]; at 33.0 µM
  growth inhibition: 99% (active)
[9]; at 100.0 µM
  growth inhibition: 98% (active)
[10]; [17]
  growth inhibition: 47%
[10]; [18]
  growth inhibition: 98% (active)
[10]; at 50.0 µM
  growth inhibition: 92% (active)
[11]; at 1.2 µM
  growth inhibition: 28%
[11]; at 3.7 µM
  growth inhibition: 83% (active)
[11]; [17]
  growth inhibition: 91% (active)
[11]; at 11.0 µM
  growth inhibition: 99% (active)
[11]; at 33.0 µM
  growth inhibition: 100% (active)
[11]; [18]
  growth inhibition: 98% (active)
[11]; at 50.0 µM
  growth inhibition: 92.8% (active)
[11]; at 100.0 µM
  growth inhibition: 97% (active)
[12]; at 1.2 µM
  growth inhibition: 18%
[12]; at 3.7 µM
  growth inhibition: 76% (active)
[12]; at 11.0 µM
  growth inhibition: 98% (active)
[12]; at 33.0 µM
  growth inhibition: 99% (active)
[12]; at 100.0 µM
  growth inhibition: 99% (active)
[13]; at 1.2 µM
  growth inhibition: 53%
[13]; at 3.7 µM
  growth inhibition: 90% (active)
[13]; at 11.0 µM
  growth inhibition: 98% (active)
[13]; at 33.0 µM
  growth inhibition: 99% (active)
[13]; at 100.0 µM
  growth inhibition: 99% (active)
[14]; at 1.2 µM
  growth inhibition: 41%
[14]; at 3.7 µM
  growth inhibition: 89% (active)
[14]; at 11.0 µM
  growth inhibition: 98% (active)
[14]; at 33.0 µM
  growth inhibition: 99% (active)
[14]; at 100.0 µM
  growth inhibition: 99% (active)
[15]; [17]
  growth inhibition: 34%
[15]; [18]
  growth inhibition: 99% (active)
[15]; at 50.0 µM
  growth inhibition: 92% (active)
[16]; at 1.2 µM
  growth inhibition: 62%
[16]; at 3.7 µM
  growth inhibition: 89% (active)
[16]; at 11.0 µM
  growth inhibition: 98% (active)
[16]; at 33.0 µM
  growth inhibition: 99% (active)
[16]; at 100.0 µM
  growth inhibition: 99% (active)

## [N-]=[N+]=NC1=C(c2ccccn2)C(=O)c2cccc3cccc1c23
[1]; at 1.2 µM
  growth inhibition: 2%
[1]; at 3.7 µM
  growth inhibition: 4%
[1]; at 11.0 µM
  growth inhibition: 24%
[1]; at 33.0 µM
  growth inhibition: 50%
[1]; at 100.0 µM
  growth inhibition: 75% (active)
[2]; at 1.2 µM
  growth inhibition: 2%
[2]; at 3.7 µM
  growth inhibition: 4%
[2]; at 11.0 µM
  growth inhibition: 5%
[2]; at 33.0 µM
  growth inhibition: 14%
[2]; at 100.0 µM
  growth inhibition: 34%
[3]; at 1.2 µM
  growth inhibition: 9%
[3]; at 3.7 µM
  growth inhibition: 16%
[3]; at 11.0 µM
  growth inhibition: 31%
[3]; at 33.0 µM
  growth inhibition: 74% (active)
[3]; at 100.0 µM
  growth inhibition: 93% (active)
[4]; at 1.2 µM
  growth inhibition: -3%
[4]; at 3.7 µM
  growth inhibition: -1%
[4]; at 11.0 µM
  growth inhibition: 19%
[4]; at 33.0 µM
  growth inhibition: 10%
[4]; at 100.0 µM
  growth inhibition: 41%
[5]; at 1.2 µM
  growth inhibition: 2%
[5]; at 3.7 µM
  growth inhibition: 3%
[5]; [17]
  growth inhibition: 7%
[5]; at 11.0 µM
  growth inhibition: 5%
[5]; at 33.0 µM
  growth inhibition: 53%
[5]; [18]
  growth inhibition: 71% (active)
[5]; at 50.0 µM
  growth inhibition: 67.2%
[5]; at 100.0 µM
  growth inhibition: 71% (active)
[6]; at 1.2 µM
  growth inhibition: 5%
[6]; at 3.7 µM
  growth inhibition: 7%
[6]; [17]
  growth inhibition: -5%
[6]; at 11.0 µM
  growth inhibition: 14%
[6]; at 33.0 µM
  growth inhibition: 37%
[6]; [18]
  growth inhibition: 40%
[6]; at 50.0 µM
  growth inhibition: 63.8%
[6]; at 100.0 µM
  growth inhibition: 61%
[7]; at 1.2 µM
  growth inhibition: 2%
[7]; at 3.7 µM
  growth inhibition: 5%
[7]; at 11.0 µM
  growth inhibition: 11%
[7]; at 33.0 µM
  growth inhibition: 26%
[7]; at 100.0 µM
  growth inhibition: 63%
[8]; [17]
  growth inhibition: -7%
[8]; [18]
  growth inhibition: 28%
[8]; at 50.0 µM
  growth inhibition: 71.4% (active)
[9]; at 1.2 µM
  growth inhibition: -3%
[9]; at 3.7 µM
  growth inhibition: 1%
[9]; at 11.0 µM
  growth inhibition: 5%
[9]; at 33.0 µM
  growth inhibition: 35%
[9]; at 100.0 µM
  growth inhibition: 74% (active)
[10]; [17]
  growth inhibition: 38%
[10]; [18]
  growth inhibition: 31%
[10]; at 50.0 µM
  growth inhibition: 67%
[11]; at 1.2 µM
  growth inhibition: -1%
[11]; at 3.7 µM
  growth inhibition: 4%
[11]; [17]
  growth inhibition: -11%
[11]; at 11.0 µM
  growth inhibition: 18%
[11]; at 33.0 µM
  growth inhibition: 24%
[11]; [18]
  growth inhibition: 59%
[11]; at 50.0 µM
  growth inhibition: 69.6%
[11]; at 100.0 µM
  growth inhibition: 61%
